Test results reported in PubChem BioAssay AID602145 (NMMLSC, 2011).
Unmarked numbers belong to inactive results.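 The calls were made as follows: active = half-maximal potency of 10 µM or stronger, response changing by 30% or more across doses, valid fit; inactive = the rest.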

Test: disruption of GST–glutathione bead interaction – biochemical, flow cytometry beads, round 2, counter-screen for Rab7 GTPase inhibitor project, SAR follow-up (AID 602145)
Settings: GST-GFP binding to GSH beads; series mostly up to 100 µM; percent response (binding retained): at the top concentration

In order of falling “percent response (binding retained)” value:
1. O=C(NC(=S)Nc1sc2c(c1C(=O)O)CC1(CCCC1)OC2)c1ccccc1  100%
2. Cc1ccccc1C(=O)NC(=S)Nc1sc2c(c1C(=O)O)CC(C)(C)OC2  99.8%
3. Cc1cccc(C(=O)NC(=S)Nc2sc3c(c2C(=O)O)CC(C)(C)OC3)c1  99.6%
4. COc1ccccc1C(=O)NC(=S)Nc1sc2c(c1C(=O)O)CC(C)(C)OC2  97.3%
5. Cc1ccc(C(=O)NC(=S)Nc2sc3c(c2C(=O)O)CC(C)(C)OC3)cc1  95.8%
6. CCC1(C)Cc2c(sc(NC(=S)NC(=O)c3ccccc3)c2C(=O)O)CO1 (configuration not stated)  93.9%
7. CC1(C)Cc2c(sc(NC(=S)NC(=O)c3ccc(F)cc3)c2C(=O)O)CO1  93.4%
8. CC(C)(C)C1Cc2c(sc(NC(=S)NC(=O)c3ccccc3)c2C(=O)O)CO1 (configuration not stated)  92.7%
9. CC1(C)Cc2c(sc(NC(=S)NC(=O)c3cccs3)c2C(=O)O)CO1  90.7%
10. CC1(C)Cc2c(sc(NC(=S)NC(=O)C3CCCCC3)c2C(=O)O)CO1  90.5%
11. CC1(C)Cc2c(sc(NC(=S)NC(=O)c3ccco3)c2C(=O)O)CO1  90%
12. O=C(NC(=S)Nc1sc2c(c1C(=O)O)CCOC2)c1ccccc1  89.5%
